# The full list was thinned out, with hits kept by preference.
# GALK inh: inhibits human galactokinase. P51570. recombinant GALK, Kinase-Glo ATP luminescence, 1 h. Potency, µM (series often up to 57.5 µM), for inactives: at the highest dose activity, negative = inhibition, hits mostly inhibitors. 44,000 tested, under 10 active. AID 1347072;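 further: plate controls were full GALK reaction for no effect and reaction lacking GALK for full effect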
#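 Luminescent ATP-depletion readout (Kinase-Glo Plus, 10 min) after 1 h RT reaction of 5 nM GALK, 35 uM ATP, 100 uM galactose, pH 8.0 HEPES buffer. Decreased kinase activity scored as inhibition.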
# PTAP-TSG101 blk: TSG101-PTAP interaction inhibition, HIV-1 budding; Q99816; Potency, µM (highest dose often 115 µM), hits mostly inhibitors; Fluorescence polarization, FITC-PTAP peptide/Tsg101, 20 min; 44,000 tested, under 10 active; AID 1347069; further: potency means the concentration at half of the fitted maximal effect; 0% is about no effect
#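 FITC-labeled PTAP peptide (50 nM final) binding to Tsg101 binding domain (10 uM final) read by fluorescence polarization after 20 min at r.t. in HEPES pH 7.5 buffer. Actives by CRC class, <25 µM.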
# NTMT1 inh: inhibitors of human N-terminal methyltransferase NTMT1. NTMT1 MTase-Glo SAH luminescence, purified enzyme. actives 2.5% (n = 59,000). Potency, µM (top dose mostly 114 µM), for the others: at the top dose activity change, negative = inhibition, usual class: inhibitors. Q9BV86;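 further: potency means the concentration at half of the fitted maximal effect; plate controls were DMSO vehicle for no effect and no enzyme for full effect; nearly all actives have a fitted effect of over 65% in size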
# Target sequence (Q9BV86 whole entry, looked up): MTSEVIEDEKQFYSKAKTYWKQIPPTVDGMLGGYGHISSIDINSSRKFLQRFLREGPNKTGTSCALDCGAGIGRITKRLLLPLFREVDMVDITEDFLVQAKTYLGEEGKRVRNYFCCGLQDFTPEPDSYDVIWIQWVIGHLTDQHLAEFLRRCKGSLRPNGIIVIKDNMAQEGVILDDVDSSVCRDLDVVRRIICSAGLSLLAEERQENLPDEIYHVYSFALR
# B2AR arrestin ag: beta-arrestin recruitment by human beta2-adrenergic receptor ligands. 44,000 tested, under 10 active. Potency, µM (titrated, usually from 46.1 µM), most hits filed as activators. HTLA Tango cells, beta-arrestin recruitment, luciferase luminescence, 18 h;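 further: potency means the concentration at half of the fitted maximal effect; 0% = DMSO and full agonism = EC100 isoproterenol or metaproterenol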
# Target sequence (P07550 whole entry, looked up): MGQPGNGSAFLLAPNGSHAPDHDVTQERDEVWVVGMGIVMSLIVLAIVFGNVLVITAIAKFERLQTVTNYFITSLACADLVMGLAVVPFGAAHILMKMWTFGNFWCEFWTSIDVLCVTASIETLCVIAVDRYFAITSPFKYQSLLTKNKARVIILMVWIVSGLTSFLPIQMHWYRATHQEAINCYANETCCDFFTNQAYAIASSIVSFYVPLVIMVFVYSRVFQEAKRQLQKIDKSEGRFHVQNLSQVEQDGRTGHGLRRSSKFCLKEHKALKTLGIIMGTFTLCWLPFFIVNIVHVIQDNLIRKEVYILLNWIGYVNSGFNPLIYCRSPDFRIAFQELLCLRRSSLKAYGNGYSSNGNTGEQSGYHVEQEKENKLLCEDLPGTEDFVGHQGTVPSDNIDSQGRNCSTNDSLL
#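 Tango cells (recombinant beta2-AR, beta-arrestin, tTA-driven luciferase), 1500/well in DMEM 1% FBS, treated 18 h at 37 °C with compounds up to 46 µM; luciferin mix added, luminescence read after 15 min; %activity curves fitted and curve-classed.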
# FH mod: Identification of activators of human fumarate hydratase by quantitative high-throughput screening; Potency, µM (series often up to 79.9 µM), without a hit: at the top dose activity change, negative = inhibition, usual class: inhibitors; FH coupled MDH/diaphorase resazurin fluorescence, 15 min; Fumarate hydratase, mitochondrial (Homo sapiens), P07954; actives 0.22% (n = 54,000); further: potency means the concentration at half of the fitted maximal effect; on the % scale 0 is the no-effect control and ±100 the full control effect; the screen sought activators but most active calls are inhibition curves; nearly all actives have a fitted effect of over 45% in size
# Starred values were filed as active, the others as inactive; i = inactive; ? = inconclusive; nt = no result shown; ! = repeats disagree; [ ] = another dose, or the depositor's remark. The call rests on the fitted dose curve; in most records, active means well fitted curve in the direction sought with a large enough effect; inconclusive means small, poorly fitted or top-dose-only effect, or another doubt; inactive means no such curve, though single readings can be large; an effect the other way counts as inactive or inconclusive.
SMILES,GALK inh,PTAP-TSG101 blk,NTMT1 inh,B2AR arrestin ag,FH mod
COc1cccc(C(=O)Nc2ccc(-n3nncc3-c3ccccc3)cc2)c1OC,0%,i,56µM*,i,10%
CC(C)(C)c1cnc(CSc2cnc(NC(=O)C3CCNCC3)s2)o1,nt,nt,50µM*!,nt,6%[53.3 µM]
Cc1ccc(S(=O)(=O)Nc2ccc(Br)cc2C(=O)Nc2nc(-c3ccccc3)cs2)cc1,nt,nt,-15%,nt,nt
NS(=O)(=O)c1cccc2c1c([N+](=O)[O-])cc1nc(O)c(O)nc12,nt,nt,nt,nt,18µM*
Cc1ccc2nc3sc(C(=O)NCCN4CCOCC4)cc3cc2c1,nt,nt,0%[57.5 µM],nt,nt
O=C(Nc1ccc2nc(SCC(=O)N3CCOCC3)sc2c1)c1cccc(F)c1,-4%,i,0%,i,-19%
Cc1ccc(NC(=O)/C(C#N)=C/c2ccc(C(C)C)cc2)cc1C,3%,i,28%,i,-1%
CCCN1CCCc2cc(CN(CCCN3CCOCC3)C(=O)Nc3ccc(Cl)c(Cl)c3)ccc21,-1%,i,79µM*,i,?
NC(=O)C1CCN(c2ncc(Br)s2)CC1,nt,nt,40µM*,nt,nt
COc1ccc(CCNC(=O)c2c[nH]n3c(=O)c(Cc4ccccc4Cl)c(C)nc23)cc1OC,-17%,i,-6%,i,18µM*
COc1cccc(C2c3c(ncn(-c4ccccc4C#N)c3=N)Oc3ccc4ccccc4c32)c1 (stereo not given),nt,nt,79µM*,nt,nt
CCCCC(CC)CN=C(N)NC(N)=NCCCCCCN=C(N)NC(N)=NCC(CC)CCCC (stereo not given),nt,nt,3.2µM*,nt,-3%[53.3 µM]
CCCNC(=O)c1ccc2c(c1)sc1nc(-c3ccc(C)cc3)cn12,-12%,i,14%,i,2%
O=C(Nc1ccc2nc(SCC(=O)N3CCCC3)sc2c1)c1cccc(F)c1,3%,i,89µM*,i,-27%
Cc1ccc(C(C)C)cc2c(C)ccc1-2,nt,nt,24%[57.5 µM],nt,0%[53.3 µM]
COc1ccc(N2CCN(C(=O)c3cn(CC(C)C)c(=O)c4c3c3ccccc3n4C)CC2)cc1,-1%,i,-9%,i,32µM*
Nc1cccc(-c2cc3c(Oc4cccc(O)c4)ncnc3[nH]2)c1,nt,nt,22µM*!,nt,-1%
CCOC(=O)c1cnc2ccc(C)cc2c1NCCc1ccc(OC)c(OC)c1,2%,i,-15%,i,-21%
OC[C@H]1O[C@@H](Oc2ccc(O)c3cccc(O)c23)[C@H](O)[C@@H](O)[C@@H]1O,nt,nt,?,nt,-19%[53.3 µM]
CC1CN(CC(=O)Nc2ccc3c(c2)Cc2cccc(-c4cc(=O)cc(N5CCOCC5)o4)c2S3)CC(C)O1 (stereo not given),nt,nt,?,nt,-15%
O=Cc1ccc(O)c(O)c1O,nt,nt,18µM*,nt,15µM*
CC1(C)C[C@H](O)C[C@@]2(C)OC(=O)C=C12,nt,nt,-15%,nt,-13%
O=C1c2ccccc2-c2nc3nnnn3nc21 (tested in a mixture with another compound),nt,nt,?,nt,0.89µM*
COc1ccc(Cn2c(CO)cnc2SCc2ccc(F)cc2)cc1,-1%,i,89µM*,i,3%
O=C(O)C(O)Cc1ccc(O)c(O)c1 (stereo not given),nt,nt,89µM*!,nt,-12%[53.3 µM]
SMILES,GALK inh,PTAP-TSG101 blk,NTMT1 inh,B2AR arrestin ag,FH mod
Cc1cc(OCCCS(C)(=O)=O)cc(C)c1-c1cccc(COc2ccc3c(c2)OC[C@H]3CC(=O)O)c1,nt,nt,79µM*!,nt,-20%[53.3 µM]
CCC1(O)CC2CN(CCc3c([nH]c4ccccc34)[C@@](C(=O)OC)(c3cc4c(cc3OC)N(C=O)C3[C@]45CCN4CC=C[C@@](CC)([C@@H](OC(C)=O)[C@]3(O)C(=O)OC)[C@H]45)C2)C1 (stereo not given in full),nt,nt,nt,nt,-7%[53.3 µM]
CC(C)N(CCCNC(=O)Nc1ccc(C(C)(C)C)cc1)C[C@H]1O[C@@H](n2cc(Br)c3c(N)ncnc32)[C@H](O)[C@@H]1O,nt,nt,8.9µM*,nt,3%
O=C(Nc1ncc(Cc2ccc(C(F)(F)F)cc2)s1)c1cccc(-c2ccccc2)c1,nt,nt,7%[57.5 µM],nt,nt
CC(C)c1ccccc1-c1nccc(NCc2ccc(-c3ccnc(C(F)(F)F)c3)cc2)n1,nt,nt,10%,nt,nt
C/C(=C\CCC(C)C1=CCC2(C)OC3=C(CC12)C(=O)C(O)CC3)CO (stereo not given),nt,nt,3%[57.5 µM],nt,1%[53.3 µM]
O=C1Nc2ccc(I)cc2/C1=C/c1cc(Br)c(O)c(Br)c1,nt,nt,3.5µM*,nt,28µM*
Cc1cc(C)c(Nc2nn3c(=O)c4cc5c(cc4nc3s2)OCO5)c(C)c1,-6%,i,45µM*,i,-8%
NS(=O)(=O)c1ccc(S(=O)(=O)Nc2cccc3c(Cl)c[nH]c23)cc1,nt,nt,1%,nt,nt
C=C(c1ccc(C(=O)O)cc1)c1cc2c(cc1C)C(C)(C)CCC2(C)C,nt,nt,112µM*!,nt,-11%
O=C(O)c1ccc(O)c2ncc(N3CCCN(C4CCCC4)CC3)cc12,nt,nt,-1%,nt,nt
CC(NC(=O)c1ccc(Cn2c(=O)c3cccn3c3cccnc32)cc1)c1ccccc1 (stereo not given),1%,i,?,i,10%
O=C(CCCCCCC(=O)Nc1ccc([C@H]2O[C@@H](CSc3nc(-c4ccccc4)c(-c4ccccc4)o3)C[C@@H](c3ccc(CO)cc3)O2)cc1)NO,nt,nt,43µM*!,nt,-6%
Cc1ccc(C2N=C(Nc3nc4ccccc4o3)NC3=C2C(=O)CCC3)cc1 (stereo not given),nt,nt,2%,nt,nt
Cc1cc(C)c2sc(N3CCN(C(=O)C4CC4)CC3)nc2c1,-1%,i,79µM*,i,-3%
COc1cc(C(=O)Nc2ccc3nc4n(c(=O)c3c2)CCCCC4)cc(OC)c1OC,7%,i,50µM*,i,-11%
COc1ccc(NC(=O)CSc2nc3c(oc4ccccc43)c(=O)n2Cc2ccco2)cc1Cl,5%,i,-5%,i,-1%
COc1ccc(F)cc1-c1cc(NC(=O)[C@@H]2CCCNC2)ncc1Cl,nt,nt,?,nt,-5%
CC(=O)c1ccc(C(=O)Nc2nnc(-c3ccco3)o2)cc1,nt,nt,3%,nt,nt
CSc1ncc(C(=O)Nc2ccccc2C(F)(F)F)c(-c2ccccc2)n1,-3%,i,89µM*,i,-14%
O=C(NCCc1ccccc1)C1CCN(c2nc(-c3ccc(Br)cc3)cs2)CC1,nt,nt,5µM*,nt,nt

# Screening results (PubChem BioAssay)
